Our source for the growth values is PubChem BioAssay (NCI).

This is part of a sample that, as a whole, favours compounds with a hit. Of some 83,000 tested, about 20% had one in any assay.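 Assay: single dose, 48 h. Readout: percent growth (0 = no net growth; negative = cell death). Active: <10.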 Unmarked numbers belong to inactive results. Calls of active or inactive are those of the source.

Test systems include DU-145 prostate; K-562 leukemia; MALME-3M melanoma; MDA-MB-231 breast; RXF 393 renal; SF-268 CNS; SF-295 CNS; SF-539 CNS; UACC-257 melanoma; M14 melanoma; HCT-15 colon; HT29 colon; SNB-19 CNS; U251 CNS; PC-3 prostate; SK-MEL-5 melanoma; UACC-62 melanoma; LOX IMVI melanoma; SK-MEL-28 melanoma.
Holding throughout (assay): NCI-60 one-dose screen, 48 h (100 = growth as untreated, 0 = no growth, -100 = all killed)
Holding throughout (conditions): 10 µM unless noted

`CCOC(=O)C/C(=N\Nc1cc(=O)[nH]c2ccc(Br)cc12)C(=O)OCC`: the growth is 104% in the assay on DU-145 prostate; 24.2% in the assay on K-562 leukemia; 90.5% in the assay with MALME-3M melanoma; 102% with MDA-MB-231 breast; 104% with RXF 393 renal; 100% in the assay on SF-268 CNS. Also, the growth was 102% with SF-295 CNS; 99.8% in the assay with SF-539 CNS; 111% in the assay on UACC-257 melanoma; 96.8% in the assay with M14 melanoma; 99.3% in the assay with HCT-15 colon; 107% in the assay on HT29 colon. In addition, the growth is 99.5% with SNB-19 CNS; 108% in the assay with U251 CNS; 87.4% in the assay on PC-3 prostate; 95.1% with SK-MEL-5 melanoma; 90.6% in the assay on UACC-62 melanoma; 94.4% in the assay on LOX IMVI melanoma. Besides, the growth in the assay on SK-MEL-28 melanoma was 107%.

Take `CS(=O)(=O)Nc1cc(-c2ccc3ncnc(Nc4ccc5c(cnn5Cc5ccc(F)cc5)c4)c3c2)cnc1Cl`: the growth in the assay on DU-145 prostate was 62.1%; with K-562 leukemia, 48.5%; with MALME-3M melanoma it was -4.18% (active); in the assay on MDA-MB-231 breast, 32.9%; in the assay with RXF 393 renal, 9.93% (active); in the assay with SF-268 CNS, 14.9%. The growth was 66.1% in the assay with SF-295 CNS; 27.5% in the assay on SF-539 CNS; 50% in the assay with UACC-257 melanoma; 36.8% in the assay on M14 melanoma; 82.1% in the assay on HCT-15 colon; 53.3% in the assay on HT29 colon. In addition, the growth with SNB-19 CNS was 47%; in the assay on U251 CNS, 37.2%; with SK-MEL-5 melanoma it was 13.9%; with UACC-62 melanoma, 21%; in the assay with LOX IMVI melanoma it was 18.3%; in the assay with SK-MEL-28 melanoma, 16.7%.

As to `COc1cc2oc(-c3cccc(NC(=O)c4ccccc4)c3)cc(=O)c2c(OC)c1OC`, the growth in the assay with DU-145 prostate was 85.5%; in the assay with K-562 leukemia, 43.1%; with MALME-3M melanoma, 86.8%; in the assay on MDA-MB-231 breast, 74.7%; in the assay with RXF 393 renal, 74.4%; in the assay on SF-268 CNS, 72.3%. For the same molecule, the growth in the assay with SF-295 CNS is 77.8%; with SF-539 CNS, 67.8%; in the assay on UACC-257 melanoma, 99.7%; in the assay on M14 melanoma, 75.3%; with HCT-15 colon, 65.2%; with HT29 colon it was 77.1%. Also, the growth with SNB-19 CNS was 91.4%; in the assay on U251 CNS, 83.7%; with PC-3 prostate, 53.1%; with SK-MEL-5 melanoma, 63.2%; in the assay on UACC-62 melanoma, 66.8%; in the assay on LOX IMVI melanoma it was 61.7%. Also, in the assay with SK-MEL-28 melanoma, the growth was 73.2%.

`CCN(CC)S(=O)(=O)c1ccc(S(=O)(=O)N2CCC[C@@H](C(=O)N3CCN(c4nc(C(C)C)no4)CC3)C2)cc1`: the growth in the assay on DU-145 prostate was 62.6%; in the assay with K-562 leukemia, 30.9%; with MALME-3M melanoma, 85.3%; with MDA-MB-231 breast, 81.3%; with RXF 393 renal, 64.5%; in the assay with SF-268 CNS it was 69%. Moreover, the growth with SF-295 CNS was 52.8%; in the assay on SF-539 CNS, 74.3%; with UACC-257 melanoma, 45.1%; in the assay on M14 melanoma it was 78.8%; in the assay with HCT-15 colon, 92.2%; in the assay with HT29 colon, 87.8%. Further, the growth with SNB-19 CNS was 64.2%; with U251 CNS it was 85.3%; with PC-3 prostate, 76.2%; in the assay with SK-MEL-5 melanoma, 17.2%; with UACC-62 melanoma it was 59.7%; in the assay with LOX IMVI melanoma, 54%. Also, in the assay with SK-MEL-28 melanoma, the growth was 91%.

In the case of `N#Cc1nc(-c2ccc(F)cc2)oc1S(=O)(=O)N1CCOCC1`, the growth in the assay with DU-145 prostate was 93.8%; in the assay with K-562 leukemia, 7.52% (active); with MALME-3M melanoma, 1.99% (active); with MDA-MB-231 breast it was 83.2%; in the assay with RXF 393 renal it was -27.8% (active); in the assay on SF-268 CNS it was 114%. Further, the growth was 104% in the assay on SF-295 CNS; 66.7% in the assay with SF-539 CNS; 93.9% with UACC-257 melanoma; 54.2% in the assay with M14 melanoma; -29.9% (active) in the assay on HCT-15 colon; 36.5% in the assay with HT29 colon. Further, the growth with SNB-19 CNS is 95.8%; with U251 CNS, 98.9%; in the assay with PC-3 prostate, 91%; with SK-MEL-5 melanoma it was 82.6%; with UACC-62 melanoma it was 89.9%; with LOX IMVI melanoma, 8.36% (active). In the assay with SK-MEL-28 melanoma, the growth was 85.7%.

As for `C=C(CBr)[C@@H]1CC[C@]2(C(=O)O)CC[C@]3(C)[C@H](CC[C@@H]4[C@@]5(C)CCC(=O)C(C)(C)[C@@H]5CC[C@]43C)[C@@H]12`, the growth in the assay on DU-145 prostate was 86.1%; with K-562 leukemia, 50.4%; in the assay on MALME-3M melanoma it was 89.4%; in the assay with MDA-MB-231 breast, 81%; in the assay on RXF 393 renal it was 85.9%; in the assay on SF-268 CNS, 83.1%. Also, the growth was 79.2% with SF-295 CNS; 99.2% in the assay on SF-539 CNS; 80.2% with UACC-257 melanoma; 80% in the assay with M14 melanoma; 73.2% in the assay with HCT-15 colon; 97.5% in the assay on HT29 colon. Further, the growth was 78.7% in the assay on SNB-19 CNS; 70.9% in the assay with U251 CNS; 57.4% with PC-3 prostate; 50.5% in the assay with SK-MEL-5 melanoma; 69% in the assay on UACC-62 melanoma; 75.4% in the assay with LOX IMVI melanoma. In addition, the growth in the assay on SK-MEL-28 melanoma is 88.7%.

For `CC1=C2[C@@H](CC1)[C@]1(C)O[C@@](C(C)C)(C[C@H]1OC(=O)[C@H](C)O)[C@H]2OC(=O)/C=C/c1ccccc1`, the growth was 105% in the assay on DU-145 prostate; 68.7% in the assay with K-562 leukemia; 101% in the assay with MALME-3M melanoma; 83.1% with MDA-MB-231 breast; 30.8% in the assay with RXF 393 renal; 41% with SF-268 CNS. The growth with SF-295 CNS is 78.7%; in the assay with SF-539 CNS, 96.8%; in the assay with UACC-257 melanoma, 90.5%; with M14 melanoma, 87.2%; in the assay with HCT-15 colon, 83.6%; with HT29 colon, 82.8%. For the same molecule, the growth in the assay with SNB-19 CNS was 85.1%; with U251 CNS, 79%; with PC-3 prostate, 58.3%; in the assay on SK-MEL-5 melanoma it was 90.3%; with UACC-62 melanoma it was 66%; in the assay with LOX IMVI melanoma, 84.6%. For the same molecule, the growth with SK-MEL-28 melanoma was 108%.

As for `N#C/C(=C\c1c(-c2ccccc2)[nH]c2ccccc12)C(N)=O`, the growth in the assay on DU-145 prostate was 108%; in the assay with K-562 leukemia, 24%; in the assay on MALME-3M melanoma, 93%; in the assay on MDA-MB-231 breast it was 71.6%; in the assay on RXF 393 renal it was 122%; with SF-268 CNS it was 97.3%. Further, the growth with SF-295 CNS was 99.7%; with SF-539 CNS it was 71%; in the assay with UACC-257 melanoma it was 105%; in the assay with M14 melanoma it was 68.9%; in the assay with HCT-15 colon, 56.4%; with HT29 colon, 67.4%. For the same molecule, the growth is 89.6% in the assay with SNB-19 CNS; 79.6% with U251 CNS; 69.8% in the assay on PC-3 prostate; 64.7% with SK-MEL-5 melanoma; 58.9% in the assay with UACC-62 melanoma; 76.2% with LOX IMVI melanoma. Also, the growth in the assay on SK-MEL-28 melanoma was 97.6%.
